Measurements taken from PubChem BioAssay AID1159580 (chemical genetic matrix, 2015).
About 2,000 (36%) of roughly 5,500 compounds were called active. Another 18% or so got no clear call; they are omitted. Rule as the data show it: active = normalized growth mostly below about 0.91 (no sharp cut-off); inconclusive = no clear call, values can overlap the other calls; inactive = mostly above about 0.92. This is one part of the list.

Test: chemical genetic growth profiling, strain panel (AID 1159580);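 also: tested at 20 µM; growth read once vehicle control cultures reached saturation at 30 °C; 1 = growth at the plate median or of vehicle wells; lower values mean less growth of the strain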
Details: S. cerevisiae deletion strains, growth OD

Measured: normalized growth

C[C@]12CCC3c4ccc(OS(=O)(=O)O)cc4CCC3C1CCC2=O (some centres undefined)
inactive: locus YAL021C, strain ccr4, stronger effect = lower value 0.957 | locus YAL026C, strain drs2, stronger effect = lower value 1.01 | locus YAL030W, strain snc1, stronger effect = lower value 0.986 | locus YBL061C, strain skt5, stronger effect = lower value 0.967 | locus YBR009C, strain hhf1, stronger effect = lower value 1.02 | locus YBR023C, strain chs3, stronger effect = lower value 0.987 | locus YBR171W, strain sec66, stronger effect = lower value 1 | locus YBR231C, strain swc5, stronger effect = lower value 1.01 | locus YBR279W, strain paf1, stronger effect = lower value 0.999 | locus YCL011C, strain gbp2, stronger effect = lower value 0.998 | locus YCL016C, strain dcc1, stronger effect = lower value 0.986 | locus YCL061C, strain MRC1, stronger effect = lower value 1.01 | locus YCL069W, strain vba3, stronger effect = lower value 0.995 | locus YCR088W, strain abp1, stronger effect = lower value 0.998 | locus YDL005C, strain med2, stronger effect = lower value 0.978 | locus YDL040C, strain nat1, stronger effect = lower value 1 | locus YDR001C, strain nth1, stronger effect = lower value 0.995 | locus YDR069C, strain doa4, stronger effect = lower value 0.989 | locus YDR137W, strain rgp1, stronger effect = lower value 0.976 | locus YDR159W, strain sac3, stronger effect = lower value 1 | locus YDR195W, strain ref2 0.999 | locus YDR297W, strain sur2, stronger effect = lower value 1 | locus YDR334W, strain swr1, stronger effect = lower value 0.993 | locus YDR335W, strain msn5, stronger effect = lower value 1 | locus YDR392W, strain spt3, stronger effect = lower value 0.923 | locus YEL003W, strain gim4, stronger effect = lower value 0.998 | locus YEL037C, strain rad23, stronger effect = lower value 1.01 | locus YEL061C, strain CIN8 (second series), stronger effect = lower value 1.03 | locus YER015W, strain faa2, stronger effect = lower value 0.993 | locus YER016W, strain bim1, stronger effect = lower value 0.962 | locus YER111C, strain swi4, stronger effect = lower value 0.959 | locus YER155C, strain BEM2 (second series), stronger effect = lower value 1 | locus YFR010W, strain ubp6, stronger effect = lower value 1.02 | locus YGL167C, strain pmr1, stronger effect = lower value 1 | locus YGL173C, strain kem1, stronger effect = lower value 0.97 | locus YGL227W, strain vid30, stronger effect = lower value 0.981 | locus YGL240W, strain doc1, stronger effect = lower value 0.983 | locus YGL253W, strain hxk2, stronger effect = lower value 0.996 | locus YHR013C, strain ard1, stronger effect = lower value 0.939 | locus YHR027C, strain rpn1, stronger effect = lower value 1.01 | locus YHR030C, strain SLT2, stronger effect = lower value 0.961 | locus YHR079C, strain IRE1, stronger effect = lower value 0.961 | locus YHR142W, strain chs7, stronger effect = lower value 0.983 | locus YJL092W, strain hpr5, stronger effect = lower value 1 | locus YJL095W, strain BCK1 (second series), stronger effect = lower value 0.977 | locus YJL095W, strain BCK1, stronger effect = lower value 0.992 | locus YJL115W, strain asf1, stronger effect = lower value 0.995 | locus YJL129C, strain trk1, stronger effect = lower value 0.958 | locus YJL154C, strain vps35, stronger effect = lower value 0.974 | locus YJL164C, strain tpk1, stronger effect = lower value 0.996 | locus YJL166W, strain qcr8, stronger effect = lower value 1.01 | locus YJR066W, strain TOR1, stronger effect = lower value 0.942 | locus YKL160W, strain elf1, stronger effect = lower value 0.928 | locus YKR026C, strain gcn3, stronger effect = lower value 1 | locus YKR091W, strain srl3, stronger effect = lower value 0.991 | locus YLL001W, strain dnm1, stronger effect = lower value 1.02 | locus YLL026W, stronger effect = lower value 1.02 | locus YLL041C, strain sdh2, stronger effect = lower value 0.991 | locus YLR027C, strain aat2, stronger effect = lower value 1.01 | locus YLR113W, strain HOG1, stronger effect = lower value 1.02 | locus YLR221C, strain rsa3, stronger effect = lower value 1.04 | locus YLR258W, strain gsy2, stronger effect = lower value 1 | locus YLR262C, strain YPT6 (second series), stronger effect = lower value 0.984 | locus YLR320W, strain mms22, stronger effect = lower value 1.01 | locus YLR342W, strain FKS1, stronger effect = lower value 0.971 | locus YLR357W, strain rsc2, stronger effect = lower value 0.983 | locus YLR370C, strain arc18, stronger effect = lower value 1.01 | locus YLR384C, strain iki3, stronger effect = lower value 0.981 | locus YML120C, strain ndi1, stronger effect = lower value 1 | locus YMR058W, strain fet3, stronger effect = lower value 1.01 | locus YMR125W, strain sto1, stronger effect = lower value 0.97 | locus YMR129W, stronger effect = lower value 1.01 | locus YMR205C, strain PFK2, stronger effect = lower value 1 | locus YMR231W, strain pep5, stronger effect = lower value 0.995 | locus YNL071W, strain lat1, stronger effect = lower value 1.02 | locus YNL183C, strain NPR1, stronger effect = lower value 0.975 | locus YNL209W, strain ssb2, stronger effect = lower value 0.985 | locus YNL248C, strain rpa49, stronger effect = lower value 0.89 | locus YNL322C, strain KRE1 (second series), stronger effect = lower value 0.948 | locus YNR049C, strain mso1, stronger effect = lower value 0.99 | locus YOR001W, strain rrp6, stronger effect = lower value 1.03 | locus YOR070C, strain gyp1, stronger effect = lower value 0.987 | locus YOR080W, strain dia2, stronger effect = lower value 0.991 | locus YOR083W, strain WHI5, stronger effect = lower value 0.912 | locus YOR106W, strain vam3, stronger effect = lower value 0.971 | locus YOR231W, strain MKK1, stronger effect = lower value 1 | locus YOR265W, strain rbl2, stronger effect = lower value 1.01 | locus YOR270C, strain vph1, stronger effect = lower value 0.917 | locus YOR290C, strain snf2, stronger effect = lower value 0.977 | locus YPL051W, strain arl3, stronger effect = lower value 0.987 | locus YPL078C, strain atp4, stronger effect = lower value 0.965 | locus YPL106C, strain sse1, stronger effect = lower value 0.968 | locus YPL240C, strain hsp82, stronger effect = lower value 0.999 | locus YPL256C, strain CLN2, stronger effect = lower value 0.982
